From PubChem BioAssay
Activity calls are given as the source filed them.

Key:
[1] = system: Human papillomavirus type 1a protein E7 (residues 44-93); assay: HPV1a E7 fragment binders on microarrays, primary screen, biochemical, small-molecule microarray, residues 44-93, 635 nm fluorescence (AID 1108); details: small-molecule microarray binding, fluorescence 635 nm; higher = more signal;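 further: E7 fragment applied at 1 µg/mL in TBST for 1 h at 4 C; score combines spot fluorescence with its signal to noise ratio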
[2] = modulators of HCV replicon luciferase signal, primary screen, HCV replication inhibitor project, Huh7 cells, luciferase reporter (AID 1109); details: 48 h, higher = more signal;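 further: huh7 hepatoma cells harbouring a luciferase neomycin HCV replicon reporter; luciferase luminescence as measure of HCV replicon replication; test concentration not given here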
[3] = biological target: Left-right determination factor 2 (Homo sapiens) (UniProt O00292); assay: LEFTY2 binders on small-molecule microarrays, primary screen, biochemical, small-molecule microarray, 635 nm fluorescence scan (AID 1110); details: LEFTY2 binding, higher = more signal
[4] = biological target: Calmodulin-1 (Homo sapiens) (UniProt P0DP23); assay: CALM1 binders on microarrays, EGTA buffer, profiling panel, biochemical, small-molecule microarray, Cy5-labelled CALM1 (AID 1111); details: Cy5-CALM1 binding fluorescence, higher = more signal;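 further: labelled calmodulin applied in Tris saline Tween buffer holding calcium plus EGTA and DTT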
[5] = biological target: Calmodulin-1 (Homo sapiens) (UniProt P0DP23); assay: calcium-bound CALM1 binders on microarrays, profiling panel, artefact control for SMM control-protein annotation, biochemical, small-molecule microarray, Cy5-labelled CALM1, plus calcium (AID 1112); details: Cy5-CALM1 binding fluorescence, higher = more signal;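 further: score merges spot fluorescence with signal to noise from triplicate slides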
[6] = small-molecule microarray binders of probe aWnt5a, primary screen, biochemical, biotinylated probe, 635/667 nm fluorescence (AID 1113); details: higher = more signal;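 further: score merges 667 nm fluorescence intensity with signal-to-noise per printed feature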
[7] = small-molecule microarray binders of probe aShh, primary screen, biochemical, biotinylated probe, 635/667 nm fluorescence (AID 1114); details: higher = more signal;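 further: probe is biotin-labelled aShh protein from a stem cell growth factor screen; measures binding of labelled protein to compounds printed on the slide; score merges feature fluorescence at 667 nm with signal-to-noise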
[8] = small-molecule microarray binders of probe aNog, primary screen, biochemical, biotinylated probe, 635/667 nm fluorescence (AID 1115); details: higher = more signal;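 further: probe is biotinylated aNog protein used at 0.15 µg/mL for 1 h at 4 C; z-score combines 667 nm fluorescence of each spot with its signal to noise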
[9] = biological target: Torsin-1A-interacting protein 1 (Homo sapiens) (UniProt Q5JTV8); assay: LAP1 binders from COS7 cell lysate, primary screen, small-molecule microarray, 635/667 nm fluorescence (AID 1116); details: COS7-hLAP1 lysate binding, 635 nm fluorescence, higher = more signal
[10] = biological target: Alpha-bungarotoxin (Bungarus multicinctus) (UniProt P60615); assay: alpha-bungarotoxin binders on microarray, profiling panel, artefact control for SMM control protein annotation, biochemical, small-molecule microarray, Alexa647 label, 635/667 nm fluorescence (AID 1117); details: alpha-BTX-A647 binding fluorescence, higher = more signal
Albumin (Bos taurus) = Albumin (Bos taurus) (UniProt P02769); assay: bovine serum albumin binders on microarray, profiling panel, artefact control for SMM control protein annotation, biochemical, small-molecule microarray, Alexa647 label, 635/667 nm fluorescence (AID 1118); details: BSA-A647 binding, fluorescence 635 nm, higher = more signal;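 further: score merges 667 nm emission intensity and signal-to-noise per printed compound spot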
[11] = small-molecule microarray binders of probe aXIP, primary screen, biochemical, NeuroSMM set, 635/667 nm fluorescence (AID 1119); details: higher = more signal, called active from +8 up or from −8 down;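 further: probe is the protein aXip251-270 applied at 1 µg/mL to compound-printed slides; binding of probe to printed compounds measured as 667 nm fluorescence plus signal to noise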
[12] = small-molecule binders of probe aNOTCH3, primary screen, biochemical, small-molecule microarray, 635/667 nm fluorescence (AID 1120); details: higher = more signal;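 further: probe is a biotin-tagged antibody raised against NOTCH3 rather than NOTCH3 protein; score merges spot fluorescence near 667 nm with spot signal to noise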
[13] = small-molecule binders of probe aNOTCH2, primary screen, biochemical, small-molecule microarray, 635/667 nm fluorescence (AID 1121); details: higher = more signal;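 further: score merges feature fluorescence read at 667 nm with its signal to noise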
[14] = biological target: Carbonic anhydrase 2 (Homo sapiens) (UniProt P00918); assay: CAII small-molecule binders, profiling panel, biochemical, small-molecule microarray, Alexa647-labelled CAII (AID 1122); details: CAII-A647 binding fluorescence, higher = more signal
[15] = COS7 lysate on small-molecule microarray, probe aHis, 635 nm (AID 1123); details: COS7 cell lysate, fluorescence, higher = more signal;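 further: z-score combines 667nm fluorescence intensity with signal-to-noise per printed compound spot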
[16] = compound binding in COS7 lysate, probe aLAP1, primary screen, cell lysate, small-molecule microarray (AID 1124); details: probe aLAP1, fluorescence, higher = more signal;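 further: lysate comes from COS7 cells expressing LAP1 and is applied at 0.3 µg/mL; score merges spot fluorescence near 667 nm with signal-to-noise over triplicate slides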
Sam68 (KHDRBS1) = assay: Sam68 small-molecule binders, primary screen, biochemical, small-molecule microarray, 635 nm fluorescence (AID 1125); details: small-molecule microarray binding, higher = more signal;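 further: score merges 667 nm channel intensity with signal to noise over triplicate slides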
[17] = system: Chordin-like protein 2 (CHRDL2); assay: CHRDL2 small-molecule binders, primary screen, biochemical, small-molecule microarray, 635 nm fluorescence (AID 1126); details: small-molecule microarray binding, fluorescence 635 nm; higher = more signal;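 further: printed compound slides probed with Chrdl2 protein at 4 µg/mL for 1 h at 4 C; score merges 667 nm emission intensity with signal to noise over three replicate slides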
[18] = biological target: Concanavalin-A (Canavalia ensiformis) (UniProt P02866); assay: ConA small-molecule binders, primary screen, artefact control for SMM control protein annotation, biochemical, small-molecule microarray, Alexa647 label, 635 nm (AID 1127); details: ConA-A647 binding fluorescence, higher = more signal;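 further: z combines 667 nm emission intensity with signal-to-noise across three replicate slides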
Concanavalin-A (Canavalia ensiformis), sequence (P02866 whole entry, looked up): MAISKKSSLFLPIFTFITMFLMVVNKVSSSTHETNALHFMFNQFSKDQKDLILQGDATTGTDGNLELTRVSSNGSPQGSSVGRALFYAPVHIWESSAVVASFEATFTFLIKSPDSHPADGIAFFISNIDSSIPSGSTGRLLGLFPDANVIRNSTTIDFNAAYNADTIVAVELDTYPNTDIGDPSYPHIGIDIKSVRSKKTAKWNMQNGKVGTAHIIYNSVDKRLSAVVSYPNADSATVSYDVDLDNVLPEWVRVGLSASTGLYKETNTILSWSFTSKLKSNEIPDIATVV

Albumin (Bos taurus), sequence (P02769 whole entry, looked up): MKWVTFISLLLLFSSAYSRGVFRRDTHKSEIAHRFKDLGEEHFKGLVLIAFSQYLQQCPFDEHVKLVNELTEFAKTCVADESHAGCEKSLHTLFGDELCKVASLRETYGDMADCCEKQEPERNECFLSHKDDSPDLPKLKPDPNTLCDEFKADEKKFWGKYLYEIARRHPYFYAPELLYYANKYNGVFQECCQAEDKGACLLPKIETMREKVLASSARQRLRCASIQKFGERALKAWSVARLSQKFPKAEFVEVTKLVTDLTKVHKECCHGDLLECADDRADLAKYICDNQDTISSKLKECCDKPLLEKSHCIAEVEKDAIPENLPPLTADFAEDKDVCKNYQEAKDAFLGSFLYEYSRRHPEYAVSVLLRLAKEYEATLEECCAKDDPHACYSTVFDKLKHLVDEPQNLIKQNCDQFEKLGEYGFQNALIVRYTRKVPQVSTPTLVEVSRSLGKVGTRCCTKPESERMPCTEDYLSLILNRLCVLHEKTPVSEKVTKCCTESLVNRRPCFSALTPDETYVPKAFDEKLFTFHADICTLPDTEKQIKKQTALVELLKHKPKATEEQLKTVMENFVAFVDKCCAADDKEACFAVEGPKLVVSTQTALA
Left-right determination factor 2 (Homo sapiens), sequence (O00292 whole entry, looked up): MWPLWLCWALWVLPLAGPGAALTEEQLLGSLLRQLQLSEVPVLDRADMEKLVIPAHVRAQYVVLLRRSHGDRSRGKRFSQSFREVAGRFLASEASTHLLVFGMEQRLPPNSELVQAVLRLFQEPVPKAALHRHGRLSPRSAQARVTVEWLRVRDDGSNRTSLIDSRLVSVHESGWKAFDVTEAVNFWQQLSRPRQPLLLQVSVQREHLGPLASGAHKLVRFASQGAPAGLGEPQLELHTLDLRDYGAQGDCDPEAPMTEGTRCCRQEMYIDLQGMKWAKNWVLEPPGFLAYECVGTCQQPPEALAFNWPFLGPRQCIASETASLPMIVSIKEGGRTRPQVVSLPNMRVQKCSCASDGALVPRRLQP
Alpha-bungarotoxin (Bungarus multicinctus), sequence (P60615 whole entry, looked up): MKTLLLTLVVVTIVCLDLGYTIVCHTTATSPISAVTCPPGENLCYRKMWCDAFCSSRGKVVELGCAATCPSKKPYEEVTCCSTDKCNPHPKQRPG
Torsin-1A-interacting protein 1 (Homo sapiens), sequence (Q5JTV8 whole entry, looked up): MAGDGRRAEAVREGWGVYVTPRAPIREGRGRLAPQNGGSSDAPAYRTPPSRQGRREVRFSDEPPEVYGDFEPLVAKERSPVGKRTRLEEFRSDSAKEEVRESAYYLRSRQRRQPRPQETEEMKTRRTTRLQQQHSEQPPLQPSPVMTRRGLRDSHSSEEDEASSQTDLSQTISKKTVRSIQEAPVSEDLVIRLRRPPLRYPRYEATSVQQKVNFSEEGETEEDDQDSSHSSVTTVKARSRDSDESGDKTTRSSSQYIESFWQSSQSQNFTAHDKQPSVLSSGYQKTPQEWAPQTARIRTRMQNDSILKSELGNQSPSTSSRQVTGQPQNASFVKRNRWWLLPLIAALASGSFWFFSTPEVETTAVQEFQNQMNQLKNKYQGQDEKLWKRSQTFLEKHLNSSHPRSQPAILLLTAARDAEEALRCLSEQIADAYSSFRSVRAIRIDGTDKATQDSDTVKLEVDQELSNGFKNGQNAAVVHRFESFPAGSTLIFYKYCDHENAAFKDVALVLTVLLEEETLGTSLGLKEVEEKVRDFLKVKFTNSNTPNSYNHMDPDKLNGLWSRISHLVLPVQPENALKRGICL

Row | SMILES | composite z-score [1] | z-score [2] | composite z-score [3] | composite z-score [4] | composite z-score [5] | composite z-score [6] | composite z-score [7] | composite z-score [8] | composite z-score [9] | composite z-score [10] | composite z-score (Albumin (Bos taurus)) | composite Z-score [11] | composite z-score [12] | composite z-score [13] | composite z-score [14] | composite z-score [15] | composite z-score [16] | composite z-score (Sam68 (KHDRBS1)) | composite z-score [17] | composite z-score [18]
1 | C=CC[C@]1(C(=O)N2CCOCC2)COC(c2ccc(OCCCO)cc2)=N1 | 1.53 | -0.164 | -0.233 | 1.64 | -0.497 | -0.0236 | 0.381 | 1.11 | 1.98 | 2.21 | 1.08 | -0.275 (inactive) | 0.298 | -0.13 | 0.777 | 3.27 | 1.6 | 1.28 | 0.191 | 1.16
2 | CCCC[C@@H](O)C1=C(COC)C[C@H]2C(=O)N(Cc3ccccc3)C(=O)[C@H]2[C@H]1CO | 0.34 | -0.655 | 0.568 | -0.37 | -0.359 | 0.0102 | -0.345 | 0.116 | 0.515 | 0.516 | 0.232 | -0.306 (inactive) | -0.214 | -0.0668 | 0.0793 | 0.368 | 0.263 | 0.651 | 0.293 | 0.455
3 | O=C1OCCC/C=C\[C@H]2OC34C=CCN(c5ccc6ccccc6c5)C(=O)[C@H]3N(CCO)C(=O)[C@@H]4C12 (stereo not given in full) | -0.983 | -0.0164 | -1.2 | 0.0755 | 0.903 | -0.154 | -0.0533 | -0.0631 | -0.399 | -1.95 | -1.75 | 0.278 (inactive) | -0.355 | -0.213 | 0.959 | -0.237 | 1.48 | -0.359 | -2.13 | -1.39
4 | C=CCN1C(=O)[C@]2(CCS(=O)(=O)c3ccccc3)N=C(c3ccc(OCCCO)cc3)O[C@@H]2c2ccccc21 | 1.29 | -2.68 | 0.59 | 2.17 | -0.493 | -0.0268 | 0.365 | 0.033 | 1.68 | 1.2 | 0.8 | -0.0072 (inactive) | 0.177 | -0.112 | 0.594 | 3.23 | 1.31 | 1.31 | 1 | 1.17
5 | N[C@@H](Cc1ccccc1)C(=O)NCc1cn(Cc2ccccc2)nn1 | -0.132 | 0.0943 | 0.167 | -0.761 | -0.232 | -0.119 | -0.0904 | -0.245 | 0.775 | 1.11 | -0.337 | 0.961 (inactive) | -0.0656 | -0.101 | 0.431 | -0.276 | -0.0884 | -0.341 | 0.849 | -0.0527
6 | O[C@@H](Cc1ccccc1)[C@@H](/C=C/C1CC1)N(CC#Cc1ccccc1)Cc1ccccc1Br | -0.0988 | -2.71 | -0.804 | -0.582 | 0.282 | -0.203 | -0.0769 | -0.224 | -0.183 | -0.288 | -0.144 | 0.586 (inactive) | -0.218 | -0.171 | -0.0441 | 0.41 | 0.146 | -1.33 | -1.36 | -0.564
7 | CC(C)[Si](C#CCCCC#N)(O[C@H](c1ccccc1)c1cn(Cc2ccccc2)nn1)C(C)C | 0.157 | -0.147 | -0.0465 | -0.321 | -0.458 | -0.252 | 0.0469 | 0.111 | 0.439 | -0.199 | 0.728 | -0.535 (inactive) | 0.123 | -0.174 | 0.249 | 0.691 | 0.272 | 1.16 | 0.568 | 0.536
8 | CC(c1ccccc1)C(O)C1C=CC2C(=O)N(C)C(=O)C2N1Nc1ccccc1 (stereo not given) | 1.23 | -0.684 | -0.541 | 2 | 0.735 | 0.157 | 0.208 | 0.462 | 0.694 | 2.06 | 0.921 | 0.318 (inactive) | 0.5 | -0.0067 | 0.601 | 2.5 | 0.406 | 1.31 | -0.826 | 1.21
9 | COC(=O)[C@@]1(Cc2ccc(OC)cc2)[C@H]2c3cc(C(=O)N(C)C)n(Cc4ccc(C)o4)c3C[C@H]2CN1C(=O)c1ccccc1 | 1.42 | -2.04 | -0.466 | 0.372 | -0.223 | 0.091 | 0.596 | 0.243 | 1.27 | 0.41 | 0.814 | 1.24 (inactive) | 0.517 | 0.204 | 0.806 | 2.99 | 0.463 | 0.933 | -0.905 | 0.842
10 | NC(=O)NCC#Cc1ccc2c(c1)[C@]1(C(=O)N2)[C@H](c2ccccc2OCCO)N2[C@H](c3ccccc3)[C@H](c3ccccc3)OC(=O)[C@H]2[C@@H]1C(=O)O | 1.27 | -0.331 | -0.351 | 0.505 | 0.629 | -0.169 | -0.0035 | -0.359 | 0.299 | 0.589 | 0.276 | 0.155 (inactive) | -0.245 | -0.0772 | 0.496 | 0.259 | 0.931 | 0.293 | -0.128 | 0.96
11 | COCCOC(=O)N1C(=O)[C@@]2(c3ccccc31)[C@H](C(=O)NC[C@H](O)c1ccccc1)[C@H]1C(=O)O[C@H](c3ccccc3)[C@H](c3ccccc3)N1[C@@H]2c1ccc(O)cc1 | 1.44 | -0.986 | 0.768 | 0.573 | -0.522 | -0.0072 | 0.209 | 0.39 | 1.21 | 1.78 | -0.411 | 0.244 (inactive) | -0.198 | 0.0377 | 0.432 | 2.28 | 0.236 | 1.3 | 1.04 | 1.12
